Results from PubChem BioAssay (NCI).
About 83,000 compounds went through this panel and 20% of them were active in at least one assay; those are over-represented in the sample as a whole.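 The test compound was applied at a single concentration to cells in 96-well plates for 48 hours, and percent growth was recorded.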 A number with no mark means an inactive call. Active and inactive are the calls of the source. How the source made its calls: active means growth percent below 10; inactive means the rest.

Tested on: SR leukemia
Assay: NCI-60 one-dose screen, 48 h (100 = growth as untreated, 0 = no growth, -100 = all killed)
Settings: 10 µM unless noted

Structure (SMILES)	growth
COc1ccc(-n2cc(-c3ccc(Cl)c(Cl)c3)[nH]c2=O)cc1OC	40.1%
CN1CCN(S(=O)(=O)O[C@@H]2C(=O)N(c3cc4c5ccccc5ccc4c4ccccc34)[C@H]2c2ccc(F)cn2)CC1	52.5%
O=C(O)CCNC1CCCCC1	105%
C#C[C@@]1(O)[C@@H](CO)O[C@@H](n2cc(I)c3c(N)ncnc32)[C@@H]1O	-1.14% (active)
COC1=CC2C=C(C3N(c4ccccc4)NC(=O)[C@@H]4CCCN34)C(=O)NC2C=C1 (stereo partly drawn)	105%
CCCCc1n(Cc2ccc3ccccc3n2)cc[n+]1Cc1ccc2ccccc2c1	-27.1% (active)
CN1CCN(/C=C2\CC(C(=O)NCc3ccc(Cl)cc3Cl)NC2=O)CC1 (stereo not drawn)	90.3%
O=C1NC(SCc2ccc(F)cc2)=N/C1=C/c1cccc(OCc2ccc(Cl)cc2)c1	20.6%
NS(=O)(=O)c1ccc(-n2ncc(NC(=O)Nc3ccc(S(=O)(=O)Nc4nccs4)cc3)c2-c2ccccc2)cc1	103%
N#CC(C#N)=C1NC(c2ccccc2)=C(c2ccccc2)C(c2ccccc2Cl)=C1C#N	109%
CCOc1ccccc1C(=O)/C=C/c1cc2ccccc2[nH]c1=O	4% (active)
Cc1ccc2nc3nc4ccc[nH]c4cc3c2c1	18.1%
C=C1C(=O)O[C@H]2[C@H]1CC/C(C=Nc1c(N)cc(C(F)(F)F)cc1Br)=C\CC[C@@]1(C)O[C@@H]21	-4.04% (active)
NC(N)=NC(N)=Nc1cc2ccccc2c2ccccc12	-2.98% (active)
O=C(Nc1ccc(S(=O)(=O)NC2CCCCCC2)cc1)C(c1ccccc1)S(=O)(=O)c1ccc(F)cc1 (stereo not drawn)	-0.97% (active)
O=c1[nH]c2ccccc2cc1-c1nc2ccncc2[nH]1	46.8%
Cc1cccc(C)c1NCc1nnc(-c2ccco2)o1	85.7%
Cc1ccc(-c2nc(C#N)c(S(=O)(=O)N(C)CCO)o2)cc1	10.8%
Nc1c(C(=O)Nc2ccccc2Cl)sc2nc3c(cc12)CN(Cc1ccccc1)CC3	87.1%

Structure (SMILES)	growth
C#Cc1ccccc1NC(=O)c1sc2nc3c(cc2c1N)CCCCCC3	12.3%
CCOCc1cc(C(C)(C)C)ccc1O	88.7%
C=C(C)[C@@H]1CC[C@]2(C(=O)OCCOCCOCC[P+](c3ccccc3)(c3ccccc3)c3ccccc3)CC[C@]3(C)[C@H](CC[C@@H]4[C@@]5(C)CC[C@H](OC(=O)C(Cl)Cl)C(C)(C)[C@@H]5CC[C@]43C)[C@@H]12	-32% (active)
CNCc1cccc2c1OCCOCCOCCN(CCN1CCOCC1)S(=O)(=O)c1ccc(cc1)-c1cnc(N)c(n1)C(=O)N2	7.93% (active)
Cc1c(Cl)cccc1NC(=O)c1sc2nc3c(cc2c1N)CN(Cc1ccccc1)CC3	16.9%
C=C(C)[C@@H]1CC[C@]2(C(=O)NCCCO)CC[C@]3(C)[C@H](CC[C@@H]4[C@@]5(C)CCCNC(C)(C)[C@@H]5CC[C@]43C)[C@@H]12	-19.5% (active)
COc1cc(/C=N/Nc2nc(-c3ccc(F)cc3)c(C#N)c(N3CCOCC3)n2)ccc1O	74.9%
C=C(C)[C@@H]1CC[C@]2(C(=O)N=C=S)CC[C@]3(C)[C@H](CC[C@@H]4[C@@]5(C)CCC(=O)C(C)(C)[C@@H]5CC[C@]43C)[C@@H]12	27.6%
CC1CCCN(CCCCCOc2ccc3oc4ccc(Cl)cc4c(=O)c3c2)C1 (stereo not drawn)	21%
O=C(Nc1cccc(-c2cccc(F)c2)c1)C1CCN(Cc2cccc3cccnc23)CC1	-32.7% (active)
CC(=O)Nc1ccc2c(c1)Cc1cc(F)ccc1-2	87.5%
COc1ccc2[nH]c(=O)c(/C=C/C(=O)/C=C/c3ccc(O)c(OC)c3)cc2c1	1.27% (active)
CC1=C/C(=N\N=C2/C=C(C)CC(C)(C)C2)CC(C)(C)C1	97.3%
NC(=O)c1ccc(C2C3=C(CCCC3=O)OC3=C2C(=O)c2ccccc2C3=O)cc1 (stereo not drawn)	8.38% (active)
N#CC1(C#N)C2=C(CCCC2)NC(c2c(F)cccc2Cl)C1(C#N)C#N (stereo not drawn)	30.1%
CCCCn1c(=O)c(/C=C/C(=O)/C=C/c2ccc(OC)cc2)cc2cc(Cl)ccc21	3.16% (active)
CCOC(=O)c1ccc(Nc2ncnc3ccc(NC(=O)c4ccccc4)cc23)cc1	73.8%
NS(=O)(=O)c1ccc(-n2nc(-c3ccccc3)ccc2=O)cc1	83.9%
CC(=O)Nc1nc2c(c(N)c1C#N)C(c1cccc(Cl)c1)C1=C(CCCC1=O)N2c1sc2c(c1C#N)CCCC2 (stereo not drawn)	26%
